# Experimental data reported in the supplement of paper PMC8728848.
# The full list was thinned out, with the strongest signals kept by preference.
# B1: DC-ASGPR Long (Homo sapiens) (protein)
# chain: MTRTYENFQYLENKVKVQGFKNGPLPLQSLLQRLRSGPCHLLLSLGLGLLLLVIICVVGFQNSKFQRDLVTLRTDFSNFTSNTVAEIQALTSQGSSLEETIASLKAEVEGFKQERQAGVSELQEHTTQKAHLGHCPHCPSVCVPVHSEMLLRVQQLVQDLKKLTCQVATLNNNASTEGTCCPVNWVEHQDSCYWFSHSGMSWAEAEKYCQLKNAHLVVINSREEQNFVQKYLGSAYTWMGLSDPEGAWKWVDGTDYATGFQNWKPGQPDDWQGHGLGGGEDCAHFHPDGGWNDDVCQRPYHWVCEAGLGQTSQESH
# Experiments:
# Test in all cases: glycan array binding signal (z-score within array); higher = stronger binding
# Settings in all cases: glycan notation: IUPAC condensed, linker removed
# [1] = target: Fuc(a1-2)Gal(b1-3)GlcNAc(b1-2)Man(a1-3)[Fuc(a1-2)Gal(b1-3)GlcNAc(b1-2)Man(a1-6)]Man(b1-4)GlcNAc(b1-4)GlcNAc
# Method in brief: (§1)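 Glycan array data came from 3228 arrays in the Consortium for Functional Glycomics database, and only arrays with an available protein sequence were kept. Glycan names were put into IUPAC-condensed notation, and columns mapping to the same glycan were averaged. The binding signal is a within-array Z-score, averaged across arrays of one protein sequence run at different concentrations or buffers and across linkers. A negative Z-score can be read as non-binding.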
# [2] = target: Fuc(a1-2)Gal(b1-3)GlcNAc(b1-2)Man(a1-3)[Fuc(a1-2)Gal(b1-3)GlcNAc(b1-2)Man(a1-6)]Man(b1-4)GlcNAc(b1-4)[Fuc(a1-6)]GlcNAc
# Method in brief: as §1
# Fuc(a1-2)Gal(b1-4)GlcNAc = target: Fuc(a1-2)Gal(b1-4)GlcNAc
# Method in brief: as §1
# [3] = target: Fuc(a1-2)Gal3S(b1-4)GlcNAc
# Method in brief: as §1
# [4] = target: Fuc(a1-2)[GalNAc(a1-3)]Gal(b1-4)GlcNAc(b1-3)Gal(b1-4)GlcNAc
# Method in brief: as §1
# [5] = target: Fuc(a1-2)[GalNAc(a1-3)]Gal(b1-4)GlcNAc(b1-6)GalNAc
# Method in brief: as §1
# [6] = target: Fuc(a1-2)[GalNAc(a1-4)]Gal(b1-4)GlcNAc
# Method in brief: as §1
# [7] = target: Fuc(a1-2)[GalNAc(b1-3)]Gal
# Method in brief: as §1
# [8] = target: Gal(a1-3)Gal(b1-3)GlcNAc(b1-6)GalNAc
# Method in brief: as §1
# [9] = target: Gal(a1-3)Gal(b1-4)GlcNAc(b1-6)GalNAc
# Method in brief: as §1
# [10] = target: Gal(a1-4)Gal(b1-3)GlcNAc(b1-2)Man(a1-3)[Gal(a1-4)Gal(b1-3)GlcNAc(b1-2)Man(a1-6)]Man(b1-4)GlcNAc(b1-4)GlcNAc
# Method in brief: as §1
# [11] = target: Gal(a1-4)Gal(b1-4)GlcNAc(b1-3)Gal(b1-4)Glc
# Method in brief: as §1
# Gal(b1-3)GlcNAc(b1-2)Man = target: Gal(b1-3)GlcNAc(b1-2)Man
# Method in brief: as §1
# [12] = target: Gal(b1-3)GlcNAc(b1-2)Man(a1-3)[GlcNAc(b1-4)][Gal(b1-3)GlcNAc(b1-2)Man(a1-6)]Man(b1-4)GlcNAc(b1-4)GlcNAc
# Method in brief: as §1
# [13] = target: Gal(b1-3)GlcNAc(b1-6)GalNAc
# Method in brief: as §1
# Gal3S(b1-4)Glc = target: Gal3S(b1-4)Glc
# Method in brief: as §1
# [14] = target: GalNAc(b1-3)Gal(a1-4)Gal(b1-4)GlcNAc
# Method in brief: as §1
# [15] = target: GalNAc(b1-3)Gal(a1-6)Gal(b1-4)Glc
# Method in brief: as §1
# [16] = target: GlcNAc(b1-2)Man(a1-3)[GlcNAc(b1-4)][GlcNAc(b1-2)Man(a1-6)]Man(b1-4)GlcNAc(b1-4)GlcNAc
# Method in brief: as §1
# [17] = target: GlcNAc(b1-2)[GlcNAc(b1-6)]Man(a1-6)[GlcNAc(b1-2)Man(a1-3)]Man(b1-4)GlcNAc(b1-4)GlcNAc
# Method in brief: as §1
# [18] = target: GlcNAc(b1-3)Gal(b1-4)GlcNAc
# Method in brief: as §1
# [19] = target: GlcNAc(b1-3)Gal(b1-4)GlcNAc(b1-3)Gal(b1-4)GlcNAc(b1-3)Gal(b1-4)GlcNAc(b1-2)Man(a1-3)[GlcNAc(b1-3)Gal(b1-4)GlcNAc(b1-3)Gal(b1-4)GlcNAc(b1-3)Gal(b1-4)GlcNAc(b1-2)Man(a1-6)]Man(b1-4)GlcNAc(b1-4)[Fuc(a1-6)]GlcNAc
# Method in brief: as §1
# [20] = target: GlcNAc(b1-3)Gal(b1-4)GlcNAc(b1-3)Gal(b1-4)GlcNAc(b1-3)Gal(b1-4)GlcNAc(b1-3)Gal(b1-4)GlcNAc(b1-2)Man(a1-3)[GlcNAc(b1-3)Gal(b1-4)GlcNAc(b1-3)Gal(b1-4)GlcNAc(b1-3)Gal(b1-4)GlcNAc(b1-3)Gal(b1-4)GlcNAc(b1-2)Man(a1-6)]Man(b1-4)GlcNAc(b1-4)GlcNAc
# Method in brief: as §1
# [21] = target: GlcNAc(b1-3)Gal(b1-4)GlcNAc(b1-3)Gal(b1-4)GlcNAc(b1-3)Gal(b1-4)GlcNAc(b1-3)Gal(b1-4)GlcNAc(b1-2)Man(a1-3)[GlcNAc(b1-3)Gal(b1-4)GlcNAc(b1-3)Gal(b1-4)GlcNAc(b1-3)Gal(b1-4)GlcNAc(b1-3)Gal(b1-4)GlcNAc(b1-2)Man(a1-6)]Man(b1-4)GlcNAc(b1-4)[Fuc(a1-6)]GlcNAc
# Method in brief: as §1
# GlcNAc(b1-6)GalNAc = target: GlcNAc(b1-6)GalNAc
# Method in brief: as §1
# Kdn(a2-3)Gal(b1-3)GlcNAc = target: Kdn(a2-3)Gal(b1-3)GlcNAc
# Method in brief: as §1
# [22] = target: Man(a1-2)Man(a1-3)[Man(a1-2)Man(a1-6)]Man(a1-6)[Man(a1-2)Man(a1-2)Man(a1-3)]Man(b1-4)GlcNAc(b1-4)GlcNAc
# Method in brief: as §1
# Neu5Ac(a2-3)Gal = target: Neu5Ac(a2-3)Gal
# Method in brief: as §1
# [23] = target: Neu5Ac(a2-3)Gal(b1-3)GlcNAc(b1-6)GalNAc
# Method in brief: as §1
# [24] = target: Neu5Ac(a2-3)Gal(b1-3)[Fuc(a1-4)]GlcNAc(b1-3)Gal(b1-3)[Fuc(a1-4)]GlcNAc
# Method in brief: as §1
# [25] = target: Neu5Ac(a2-3)Gal(b1-3)[Neu5Ac(a2-6)]GlcNAc(b1-3)[Fuc(a1-3)[Gal(b1-4)]GlcNAc(b1-6)]Gal(b1-4)Glc
# Method in brief: as §1
# Neu5Ac(a2-3)Gal(b1-4)Glc = target: Neu5Ac(a2-3)Gal(b1-4)Glc
# Method in brief: as §1
# [26] = target: Neu5Ac(a2-3)Gal(b1-4)[Fuc(a1-3)]GlcNAc(b1-3)GalNAc
# Method in brief: as §1
# [27] = target: Neu5Ac(a2-6)Gal(b1-4)GlcNAc(b1-2)Man(a1-3)[Neu5Ac(a2-6)Gal(b1-4)GlcNAc(b1-2)Man(a1-6)]Man(b1-4)GlcNAc(b1-4)GlcNAc
# Method in brief: as §1
# [28] = target: Neu5Ac(a2-6)Gal(b1-4)GlcNAc(b1-2)Man(a1-3)[Neu5Ac(a2-6)Gal(b1-4)GlcNAc(b1-2)Man(a1-6)]Man(b1-4)GlcNAc(b1-4)[Fuc(a1-6)]GlcNAc
# Method in brief: as §1
# [29] = target: Neu5Ac(a2-6)Gal(b1-4)GlcNAc(b1-2)Man(a1-6)[Man(a1-3)]Man(b1-4)GlcNAc(b1-4)GlcNAc
# Method in brief: as §1
# [30] = target: Neu5Ac(a2-6)Gal(b1-4)GlcNAc(b1-6)GalNAc
# Method in brief: as §1
# [31] = target: Neu5Ac(a2-8)Neu5Ac(a2-3)Gal(b1-3)GalNAc(b1-4)[Neu5Ac(a2-8)Neu5Ac(a2-3)]Gal(b1-4)Glc
# Method in brief: as §1
# [32] = target: Neu5Ac(a2-8)Neu5Ac(a2-8)Neu5Ac
# Method in brief: as §1
binder,measurement,setting,value
B1,glycan array binding signal (z-score),[1],-1.26
same,glycan array binding signal (z-score),[2],-0.382
same,glycan array binding signal (z-score),Fuc(a1-2)Gal(b1-4)GlcNAc,-0.356
same,glycan array binding signal (z-score),[3],0.826
same,glycan array binding signal (z-score),[4],-0.618
same,glycan array binding signal (z-score),[5],5.11
same,glycan array binding signal (z-score),[6],3.67
same,glycan array binding signal (z-score),[7],5.95
same,glycan array binding signal (z-score),[8],3.07
same,glycan array binding signal (z-score),[9],3.58
same,glycan array binding signal (z-score),[10],-0.383
same,glycan array binding signal (z-score),[11],-0.788
same,glycan array binding signal (z-score),Gal(b1-3)GlcNAc(b1-2)Man,-0.186
same,glycan array binding signal (z-score),[12],-0.269
same,glycan array binding signal (z-score),[13],5.68
same,glycan array binding signal (z-score),Gal3S(b1-4)Glc,-0.075
same,glycan array binding signal (z-score),[14],3.37
same,glycan array binding signal (z-score),[15],3.13
same,glycan array binding signal (z-score),[16],-0.323
same,glycan array binding signal (z-score),[17],5.41
same,glycan array binding signal (z-score),[18],-0.433
same,glycan array binding signal (z-score),[19],0.194
same,glycan array binding signal (z-score),[20],0.068
same,glycan array binding signal (z-score),[21],1.61
same,glycan array binding signal (z-score),GlcNAc(b1-6)GalNAc,3.43
same,glycan array binding signal (z-score),Kdn(a2-3)Gal(b1-3)GlcNAc,-0.092
same,glycan array binding signal (z-score),[22],-0.746
same,glycan array binding signal (z-score),Neu5Ac(a2-3)Gal,-0.419
same,glycan array binding signal (z-score),[23],4.59
same,glycan array binding signal (z-score),[24],-0.273
same,glycan array binding signal (z-score),[25],-0.251
same,glycan array binding signal (z-score),Neu5Ac(a2-3)Gal(b1-4)Glc,-0.302
same,glycan array binding signal (z-score),[26],0.105
same,glycan array binding signal (z-score),[27],-0.115
same,glycan array binding signal (z-score),[28],-0.343
same,glycan array binding signal (z-score),[29],-0.516
same,glycan array binding signal (z-score),[30],-0.224
same,glycan array binding signal (z-score),[31],-0.349
same,glycan array binding signal (z-score),[32],-0.221
